Measured values as given in PubChem BioAssay (Tox21).
Results filed as inconclusive are left out. Entries that show only a call come without a potency. Active and inactive are the calls of the source. The call rests on the fitted dose curve; in most records, active means well fitted cell-killing curve with a large enough effect in the repeat runs; inconclusive means weak or mixed curves, or effect the other way; inactive means flat fitted curve, though single readings scatter.

Tests used:
[1] = cAMP Responsive Elements (CRE) small molecule antagonists, cell-based qHTS assay: qHTS cell viability counter screen (AID 2060913); further: nearly all actives have a fitted effect of over 40% in size
Outline: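 Viability of NKH477-stimulated (0.25 uM final) CRE-bla HEK293T cells is measured by CellTiter-Glo luminescence following 3 hrs compound exposure at 37 C.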

[2] = cAMP Responsive Elements (CRE) small molecule agonists, cell-based qHTS assay: qHTS cell viability counter screen (AID 2060914);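 further: viability read after 3 h of compound exposure; nearly all actives have a fitted effect of over 50% in size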
Outline: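 CRE-bla HEK 293T cells, plated 18 h at 37 °C, were exposed to compounds for 3 h at 37 °C/5% CO2. Viability was then measured in the same wells by CellTiter-Glo luminescence after 30 min at room temperature.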
Potency means the concentration at half of the fitted maximal effect.

| Structure (SMILES) | Potency [1] | Potency [2] |
| --- | --- | --- |
| CC(=O)C(Cl)Cl | inactive | inactive |
| CCCCOCC1CO1 (stereo unspecified) | inactive | inactive |
| CNC(C)(C)Cc1ccccc1 | inactive | inactive |
| SCc1ccco1 | inactive | inactive |
| COP(=S)(NC(C)C)Oc1ccc(C)cc1[N+](=O)[O-] (stereo unspecified) | inactive | inactive |
| O=C(O)C(F)(F)C(F)(F)C(F)(F)C(F)(F)C(F)(F)F | inactive | inactive |
| CCN(N=O)C(N)=O | inactive | inactive |
| Cc1cccc(C)c1N | inactive | inactive |
| CCC1(CCC(C)C)C(=O)NC(=O)NC1=O | inactive | inactive |
| BrCC(Br)(Br)Br | inactive | inactive |
| ClCC1CO1 (stereo unspecified) | inactive | inactive |
| [CH3][Sn]([CH3])([Cl])[Cl] | inactive | inactive |
| CC(C)(C1CCC(O)CC1)C1CCC(O)CC1 (stereo unspecified) | inactive | inactive |
| OC(c1ccccc1)(c1ccccc1)C1CCNCC1 | inactive | inactive |
| CC(C)(C)OO | inactive | inactive |
| O=C([O-])c1ccccn1.O=C([O-])c1ccccn1.O=C([O-])c1ccccn1.[Cr+3] | inactive | inactive |
| Cc1ncc2n1-c1ccc(Cl)cc1C(c1ccccc1F)=NC2 | inactive | inactive |
| ClC1=C(Cl)[C@]2(Cl)[C@@H]3[C@@H](Cl)[C@H](Cl)C[C@@H]3[C@@]1(Cl)C2(Cl)Cl | inactive | inactive |
| O=c1[nH]c2ccccc2o1 | inactive | inactive |
| CCOP(=S)(OCC)SCCS(=O)(=O)CC | inactive | inactive |
| NC1(c2ccccc2)CCCCC1 | inactive | inactive |

| Structure (SMILES) | Potency [1] | Potency [2] |
| --- | --- | --- |
| COC1CC(=C(c2cccs2)c2cccs2)C[N+](C)(C)C1 (stereo unspecified) | inactive | inactive |
| N#Cc1ccc(Cl)cc1 | inactive | inactive |
| CCC1(CC)C(=O)NC(=O)NC1=O | inactive | inactive |
| OCc1ccco1 | inactive | inactive |
| CSC(C)(C)/C=N/O | inactive | inactive |
| CC(C)(C)c1cc(O)ccc1O | inactive | inactive |
| Cc1cc(Cl)ccc1O | inactive | inactive |
| CC(C)CCON=O | inactive | inactive |
| CC(C)N(C(=O)SCC(Cl)=C(Cl)Cl)C(C)C | inactive | inactive |
| C=CCN1CC[C@]23CCCC[C@H]2[C@H]1Cc1ccc(O)cc13 | inactive | inactive |
| CCOC(=O)c1ccccc1S(=O)(=O)NC(=O)Nc1nc(Cl)cc(OC)n1 | inactive | inactive |
| CC(Br)C(=O)O (stereo unspecified) | inactive | inactive |
| CNC(=O)O/N=C(\SC)C(=O)N(C)C | inactive | inactive |
| C[N+](C)(C)CCCl | inactive | inactive |
| COc1ccc(C(=O)N2CCCC2=O)cc1 | inactive | inactive |
| Cc1ccccc1N | inactive | inactive |
| COC(=O)C(Cl)C(=O)OC | inactive | inactive |
| CN1CSC(=S)N(C)C1 | inactive | inactive |
| Brc1ccc(Br)cc1 | inactive | inactive |
| COC(=O)c1ccccc1C(=O)OC | inactive | inactive |
| O=c1[nH]c2cc(Cl)ccc2n1C1CCNCC1 | inactive | inactive |

| Structure (SMILES) | Potency [1] | Potency [2] |
| --- | --- | --- |
| CCOP(=S)(OCC)O/N=C(\C#N)c1ccccc1 | inactive | inactive |
| CCCCCCCCBr | inactive | inactive |
| CC1CN1 (stereo unspecified) | inactive | inactive |
| CCCC[N+]1(C)CCCCC1 | inactive | inactive |
| CCS(=O)(=O)CCSP(=O)(OC)OC | inactive | inactive |
| CN1CC[C@]23c4c5ccc(O)c4O[C@H]2[C@@H](O)C=C[C@H]3[C@H]1C5 | inactive | inactive |
| CCOP(=S)(OCC)SCn1nnc2ccccc2c1=O | inactive | inactive |
| ClCc1ccc(Cl)cc1Cl | inactive | inactive |
| CC(C)(Cl)[N+](=O)[O-] | inactive | inactive |
| Clc1ccc(C(c2ccc(Cl)cc2)C(Cl)(Cl)Cl)cc1 | inactive | inactive |
| Nc1ccc(N=Nc2ccccc2)cc1 | inactive | inactive |
| CC(=O)/C=C/c1ccccc1 | inactive | inactive |
| N#CC(Br)(Br)C(N)=O | inactive | inactive |
| CCCCc1ccccc1 | inactive | inactive |
| C=CC(=O)OCC(C)C | inactive | inactive |
| Cc1ccc(N=CN(C)C=Nc2ccc(C)cc2C)c(C)c1 | inactive | inactive |
| O=c1c(C2CC(c3ccc(-c4ccc(Br)cc4)cc3)Cc3ccccc32)c(O)sc2ccccc12 (stereo unspecified) | inactive | inactive |
| COP(N)(=S)OC | inactive | inactive |
| CC(C(=O)c1ccccc1)N(C)C (stereo unspecified) | inactive | inactive |
| [Cl][Hg][c]1ccccc1 | 19.3 µM (active) | 30.6 µM (active) |
| Cc1cc(Cl)ccc1O[C@H](C)C(=O)O | inactive | inactive |
